Several values for one entry are separate records, joined by “and”; a condition that tells them apart may be missing. Identical values can stand only once. A structure can be active in one record and inactive in another. Activity calls are given as the source filed them. Rule for the calls: active = hit-call score of the fitted dose curve at least 0.9, where 1 is the maximum; inactive = score below 0.9.
Columns and labels:
[1] = read-out: Thrombomodulin, THBD (gene 7056); experiment: BSK_CASM3C_Thrombomodulin: BioMAP Diversity Plus: CASM3C Assay for Thrombomodulin Biomarker Activity (AID 2283051); details: primary human coronary artery smooth muscle cells; actives raise or lower the signal;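 note: thrombomodulin protein level measured by ELISA 24 h after dosing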
[2] = read-out: Tissue Factor, F3 (gene 2152); experiment: BSK_CASM3C_TissueFactor: BioMAP Diversity Plus: CASM3C Assay for Tissue Factor Biomarker Activity (AID 2283052); details: primary human coronary artery smooth muscle cells; actives raise or lower the signal;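 note: cell surface tissue factor protein level read by ELISA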
[3] = read-out: Interferon-gamma inducible Protein 10 (IP10), CXCL10 (gene 3627); experiment: BSK_hDFCGF_IP10: BioMAP Diversity Plus: hDFCGF Assay for Interferon-gamma inducible Protein 10 (IP10) Biomarker Activity (AID 2283053); details: primary human foreskin fibroblasts; actives raise or lower the signal
Method in brief: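 ELISA read-out of IP-10 (CXCL10) from primary human skin fibroblasts, 24 h after compound addition. Gain or loss of signal versus DMSO baseline, bidirectional curve fitting.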

[4] = read-out: Urokinase-type plasminogen activator receptor (uPAR), PLAUR (gene 5329); experiment: BSK_CASM3C_uPAR: BioMAP Diversity Plus: CASM3C Assay for Urokinase-type plasminogen activator receptor (uPAR) Biomarker Activity (AID 2283054); details: primary human coronary artery smooth muscle cells; actives raise or lower the signal;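 note: cell-surface uPAR protein level quantified by ELISA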
[5] = read-out: Vascular cell adhesion molecule 1 (VCAM1), VCAM1 (gene 7412); experiment: BSK_CASM3C_VCAM1: BioMAP Diversity Plus: CASM3C Assay for Vascular cell adhesion molecule 1 (VCAM1) Biomarker Activity (AID 2283055); details: primary human coronary artery smooth muscle cells; actives raise or lower the signal;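 note: VCAM-1 protein level quantified by ELISA on the cells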
[6] = read-out: Collagen III, COL3A1 (gene 1281); experiment: BSK_hDFCGF_CollagenIII: BioMAP Diversity Plus: hDFCGF Assay for Collagen III Biomarker Activity (AID 2283056); details: primary human foreskin fibroblasts; actives raise or lower the signal
Method in brief: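 Cells: human foreskin fibroblasts, primary. Dosing followed by 24 h incubation, then ELISA for collagen III. Both increases and decreases scored relative to DMSO.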

[7] = read-out: Epidermal growth factor receptor (EGFR), EGFR (gene 1956); experiment: BSK_hDFCGF_EGFR: BioMAP Diversity Plus: hDFCGF Assay for Epidermal growth factor receptor (EGFR) Biomarker Activity (AID 2283057); details: primary human foreskin fibroblasts; actives raise or lower the signal
Method in brief: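 ELISA readout of EGFR on human dermal fibroblasts (primary foreskin cells), 24 h post-dosing; bidirectional curve fit vs DMSO baseline, gain or loss of signal scored.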

[8] = read-out: Interleukin-8 (IL8), CXCL8 (gene 3576); experiment: BSK_hDFCGF_IL8: BioMAP Diversity Plus: hDFCGF Assay for Interleukin-8 (IL8) Biomarker Activity (AID 2283058); details: primary human foreskin fibroblasts; actives raise or lower the signal
Method in brief: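 IL-8 levels from compound-treated primary human fibroblasts were read by ELISA at 24 h, with DMSO serving as baseline for bidirectional fitting.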

[9] = BSK_hDFCGF_Proliferation: Cell Proliferation Assessment in the BioMAP Diversity Plus: hDFCGF Assay (AID 2283059); details: primary human foreskin fibroblasts;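 note: curves fitted for both rise and fall of signal versus DMSO baseline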
Method in brief: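 Sub-confluent human foreskin fibroblast cultures receive test chemical […]. Relative cell number is quantified by sulforhodamine B staining (0.1%, after 10% TCA fixation) at 560 nm, with bidirectional fitting referenced to DMSO.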

[10] = read-out: Macrophage colony-stimulating factor (MCSF), CSF1 (gene 1435); experiment: BSK_hDFCGF_MCSF: BioMAP Diversity Plus: hDFCGF Assay for Macrophage colony-stimulating factor (MCSF) Biomarker Activity (AID 2283060); details: primary human foreskin fibroblasts; actives raise or lower the signal
Method in brief: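 M-CSF levels, determined by ELISA, are taken at 24 h after dosing human skin fibroblasts. Responses in either direction are fitted with DMSO serving as the baseline.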

Measured: AC50

O=Cc1cccc(Oc2ccccc2)c1
inactive: [1] | [2] | [3] | [4] | [5] | [6] | [7] | [8] | [9] | [10]

CC(C)c1ccc(CO)cc1
inactive: [1] | [2] | [3] | [4] | [5] | [6] | [7] | [8] | [9] | [10]

Nc1cccc2ccccc12
active: [1] 15.2 µM | [3] 31.6 µM | [6] 27.1 µM | [9] 13.6 µM | [10] 20 µM
inactive: [2] | [4] | [5] | [7] | [8]

O=C(Nc1ccc2[nH]ccc2c1)c1cc2cc(F)ccc2n1Cc1cccc(F)c1
active: [1] 33 µM | [2] 20 µM | [3] 3.33 µM | [4] 14.6 µM | [5] 29.2 µM | [6] 1.93 µM | [8] 5.96 µM | [9] 2.53 µM | [10] 3.18 µM
inactive: [7]

COC(=O)c1sccc1S(=O)(=O)NC(=O)Nc1nc(C)nc(OC)n1
inactive: [1] | [2] | [3] | [4] | [5] | [6] | [7] | [8] | [9] | [10]

O=c1[nH]c(=O)[nH]c(=O)[nH]1
inactive: [1] | [2] | [3] | [4] | [5] | [6] | [7] | [8] | [9] | [10]

O=[N+]([O-])c1ccc(O)c([N+](=O)[O-])c1
inactive: [1] | [2] | [3] | [4] | [5] | [6] | [7] | [8] | [9] | [10]

ClCC(Cl)CCl
inactive: [1] | [2] | [3] | [4] | [5] | [6] | [7] | [8] | [9] | [10]

O=C1C2(Cl)C3(Cl)C4(Cl)C(Cl)(Cl)C5(Cl)C3(Cl)C1(Cl)C5(Cl)C24Cl (stereo unspecified)
active: [1] 33.6 µM | [2] 19.3 µM | [3] 4.03 µM | [4] 18 µM | [5] 29 µM | [6] 3.46 µM | [7] 2.09 µM | [8] 14.3 µM | [9] 1.42 µM | [10] 21.9 µM

CC(C)(C)c1cc(O)ccc1O
active: [1] 14.7 µM | [2] 11.2 µM | [3] 4.87 µM | [5] 23.7 µM | [6] 5.6 µM | [7] 5.78 µM | [8] 9.21 µM | [9] 0.472 µM | [10] 5.23 µM
inactive: [4]

COc1cc(-c2ccc(N)c(OC)c2)ccc1N
active: [9] 13.2 µM and 4.28 µM | [10] 9.49 µM
inactive: [1] | [2] | [3] | [4] | [5] | [6] | [7] | [8] | [10]

CC(C)(c1ccccc1)c1ccc(O)c(C(C)(C)c2ccccc2)c1
active: [1] 34.3 µM | [2] 16.4 µM | [3] 3.52 µM | [4] 29.4 µM | [5] 29.3 µM | [6] 2.94 µM | [7] 3.45 µM | [8] 5.4 µM | [9] 2.82 µM | [10] 3.63 µM

CCSC(C)CC1CC(=O)C(C(CC)=NOC/C=C/Cl)=C(O)C1 (stereo unspecified)
inactive: [1] | [2] | [3] | [4] | [5] | [6] | [7] | [8] | [9] | [10]

CC(=O)[O][Hg][c]1ccccc1
inactive: [1] | [7]
active: [2] 3.97 µM | [3] 0.289 µM | [4] 0.487 µM | [5] 0.836 µM | [6] 0.279 µM | [8] 0.148 µM | [9] 0.148 µM | [10] 0.447 µM

COP(=S)(OC)Oc1ccc(S(=O)(=O)N(C)C)cc1
inactive: [1] | [2] | [3] | [4] | [5] | [6] | [7] | [8] | [10]
active: [9] 28.2 µM

Cn1sc(Cl)cc1=O
active: [3] 28.2 µM | [5] 20 µM | [6] 33.6 µM | [7] 33.6 µM | [8] 37.9 µM | [9] 1.77 µM | [10] 25.6 µM
inactive: [1] | [2] | [4]

CCC(C)(C)c1ccc(O)c(C(C)(C)CC)c1
active: [1] 33.8 µM | [2] 11.4 µM | [3] 6.49 µM | [4] 31.4 µM | [5] 12.2 µM | [6] 7.28 µM | [8] 10.4 µM | [9] 9.6 µM | [10] 8.2 µM
inactive: [7]
